From PubChem BioAssay (EPA / NIEHS)
“And” between values parts separate entries of the source, which are not always exact repeats. Equal entries are not always repeated. A structure can be active in one record and inactive in another. The source made the active and inactive calls. Rule for the calls: active = hit-call score of the fitted dose curve at least 0.9, where 1 is the maximum; inactive = score below 0.9.

Legend:
[1] = BSK_CASM3C_SRB: Viability Assessment in the BioMAP Diversity Plus: CASM3C Assay (AID 2283050); settings: primary human coronary artery smooth muscle cells
[2] = read-out: Thrombomodulin, THBD (gene 7056); test: BSK_CASM3C_Thrombomodulin: BioMAP Diversity Plus: CASM3C Assay for Thrombomodulin Biomarker Activity (AID 2283051); settings: primary human coronary artery smooth muscle cells; actives raise or lower the signal;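 note: thrombomodulin protein level measured by ELISA 24 h after dosing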
[3] = read-out: Tissue Factor, F3 (gene 2152); test: BSK_CASM3C_TissueFactor: BioMAP Diversity Plus: CASM3C Assay for Tissue Factor Biomarker Activity (AID 2283052); settings: primary human coronary artery smooth muscle cells; actives raise or lower the signal;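 note: cell surface tissue factor protein level read by ELISA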
[4] = read-out: Interferon-gamma inducible Protein 10 (IP10), CXCL10 (gene 3627); test: BSK_hDFCGF_IP10: BioMAP Diversity Plus: hDFCGF Assay for Interferon-gamma inducible Protein 10 (IP10) Biomarker Activity (AID 2283053); settings: primary human foreskin fibroblasts; actives raise or lower the signal
In short: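 Chemical-treated human skin fibroblasts (primary) were sampled at 24 h for IP-10 by ELISA. Both increases and decreases relative to DMSO were scored.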

[5] = read-out: Urokinase-type plasminogen activator receptor (uPAR), PLAUR (gene 5329); test: BSK_CASM3C_uPAR: BioMAP Diversity Plus: CASM3C Assay for Urokinase-type plasminogen activator receptor (uPAR) Biomarker Activity (AID 2283054); settings: primary human coronary artery smooth muscle cells; actives raise or lower the signal;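 note: cell-surface uPAR protein level quantified by ELISA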
[6] = read-out: Vascular cell adhesion molecule 1 (VCAM1), VCAM1 (gene 7412); test: BSK_CASM3C_VCAM1: BioMAP Diversity Plus: CASM3C Assay for Vascular cell adhesion molecule 1 (VCAM1) Biomarker Activity (AID 2283055); settings: primary human coronary artery smooth muscle cells; actives raise or lower the signal;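 note: VCAM-1 protein level quantified by ELISA on the cells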
[7] = read-out: Collagen III, COL3A1 (gene 1281); test: BSK_hDFCGF_CollagenIII: BioMAP Diversity Plus: hDFCGF Assay for Collagen III Biomarker Activity (AID 2283056); settings: primary human foreskin fibroblasts; actives raise or lower the signal
In short: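 Response relative to DMSO, fitted in both directions, reflects ELISA-measured collagen III in human primary skin fibroblasts 24 h after compound addition.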

[8] = read-out: Epidermal growth factor receptor (EGFR), EGFR (gene 1956); test: BSK_hDFCGF_EGFR: BioMAP Diversity Plus: hDFCGF Assay for Epidermal growth factor receptor (EGFR) Biomarker Activity (AID 2283057); settings: primary human foreskin fibroblasts; actives raise or lower the signal
In short: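 Cell-based multiplexed assay in primary human foreskin fibroblasts. EGFR is read by ELISA 24 h after treatment and compared with DMSO controls.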

[9] = read-out: Interleukin-8 (IL8), CXCL8 (gene 3576); test: BSK_hDFCGF_IL8: BioMAP Diversity Plus: hDFCGF Assay for Interleukin-8 (IL8) Biomarker Activity (AID 2283058); settings: primary human foreskin fibroblasts; actives raise or lower the signal
In short: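 Fibroblast monolayers (human foreskin, hDFCGF) received test chemical for 24 h before ELISA detection of IL-8; either increases or decreases relative to DMSO count as activity.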

[10] = BSK_hDFCGF_Proliferation: Cell Proliferation Assessment in the BioMAP Diversity Plus: hDFCGF Assay (AID 2283059); settings: primary human foreskin fibroblasts;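 note: curves fitted for both rise and fall of signal versus DMSO baseline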
In short: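 Total protein read at 560 nm after 0.1% SRB staining of TCA-fixed human skin fibroblasts, […]. Activity is fitted in both directions relative to DMSO as baseline.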

[11] = read-out: Macrophage colony-stimulating factor (MCSF), CSF1 (gene 1435); test: BSK_hDFCGF_MCSF: BioMAP Diversity Plus: hDFCGF Assay for Macrophage colony-stimulating factor (MCSF) Biomarker Activity (AID 2283060); settings: primary human foreskin fibroblasts; actives raise or lower the signal
In short: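 fibroblasts (human foreskin, primary), 24 h post-dose; M-CSF by ELISA; bidirectional fit, DMSO = baseline.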

[12] = BSK_hDFCGF_SRB: Viability Assessment in the BioMAP Diversity Plus: hDFCGF Assay (AID 2283061); settings: primary human foreskin fibroblasts;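 note: cells exposed to compound for 24 h before the read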
In short: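 SRB-based viability read on primary human skin fibroblasts at 24 h: TCA fixation, 0.1% dye, 560 nm. Gain or loss of signal is fitted against the DMSO negative control.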

[13] = read-out: TIMP metallopeptidase inhibitor 1 (TIMP1), TIMP1 (gene 7076); test: BSK_hDFCGF_TIMP1: BioMAP Diversity Plus: hDFCGF Assay for TIMP metallopeptidase inhibitor 1 (TIMP1) Biomarker Activity (AID 2283062); settings: primary human foreskin fibroblasts; actives raise or lower the signal
In short: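 Bidirectional curve fitting against DMSO baseline yielded this endpoint, based on ELISA detection of TIMP-1 in primary human foreskin fibroblasts exposed to compound for 24 h.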

[14] = read-out: Monokine induced gamma interferon (MIG), CXCL9 (gene 4283); test: BSK_hDFCGF_MIG: BioMAP Diversity Plus: hDFCGF Assay for Monokine induced gamma interferon (MIG) Biomarker Activity (AID 2283063); settings: primary human foreskin fibroblasts; actives raise or lower the signal
In short: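 Endpoint derived by bidirectional fitting relative to DMSO; MIG quantified via ELISA in primary human foreskin fibroblasts harvested 24 h after dosing.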

[15] = read-out: Matrix Metallopeptidase 1 (MMP1), MMP1 (gene 4312); test: BSK_hDFCGF_MMP1: BioMAP Diversity Plus: hDFCGF Assay for Matrix Metallopeptidase 1 (MMP1) Biomarker Activity (AID 2283064); settings: primary human foreskin fibroblasts; actives raise or lower the signal
In short: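 MMP1 levels quantified by ELISA 24 h after dosing human dermal fibroblast cultures, with parallel SRB total-protein staining for overt cytotoxicity. Data fitted in both directions against DMSO baseline.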

[16] = read-out: Vascular cell adhesion molecule 1 (VCAM1), VCAM1 (gene 7412); test: BSK_hDFCGF_VCAM1: BioMAP Diversity Plus: hDFCGF Assay for Vascular cell adhesion molecule 1 (VCAM1) Biomarker Activity (AID 2283065); settings: primary human foreskin fibroblasts; actives raise or lower the signal;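 for AC50: VCAM-1 protein level quantified by ELISA after 24 h chemical exposure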
In short: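 Measured after 24 h chemical treatment of primary human skin fibroblasts, VCAM-1 was detected by ELISA and concentration-response analysed in both directions versus DMSO vehicle.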

[17] = read-out: Plasminogen activator inhibitor-1 (PAI1), SERPINE1 (gene 5054); test: BSK_hDFCGF_PAI1: BioMAP Diversity Plus: hDFCGF Assay for Plasminogen activator inhibitor-1 (PAI1) Biomarker Activity (AID 2283066); settings: primary human foreskin fibroblasts; actives raise or lower the signal
In short: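 Human skin fibroblast cultures receive chemical for 24 h before PAI-1 is measured by ELISA; signal changes are fitted bidirectionally against DMSO-treated wells.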

[18] = read-out: Intercellular Adhesion Molecule 1 (ICAM1), ICAM1 (gene 3383); test: BSK_KF3CT_ICAM1: BioMAP Diversity Plus: KF3CT Assay for Intercellular Adhesion Molecule 1 (ICAM1) Biomarker Activity (AID 2283067); settings: primary human keratinocytes with fibroblasts; actives raise or lower the signal
In short: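 Bidirectional curve fitting against a DMSO baseline was applied to ICAM-1 ELISA signal from primary human skin co-cultures harvested 24 h after treatment, with SRB staining of parallel wells for overt cytotoxicity.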

[19] = read-out: Interferon-gamma inducible Protein 10 (IP10), CXCL10 (gene 3627); test: BSK_KF3CT_IP10: BioMAP Diversity Plus: KF3CT Assay for Interferon-gamma inducible Protein 10 (IP10) Biomarker Activity (AID 2283068); settings: primary human keratinocytes with fibroblasts; actives raise or lower the signal
In short: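 Human keratinocyte plus foreskin fibroblast primary co-culture exposed to test chemical for 24 h; IP-10 measured by ELISA. Concentration-response fitted bidirectionally against DMSO control as baseline.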

[20] = BSK_KF3CT_SRB: Viability Assessment in the BioMAP Diversity Plus: KF3CT Assay (AID 2283069); settings: primary human keratinocytes with fibroblasts;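 note: total protein by sulforhodamine B staining as a cytotoxicity measure; fitted for both signal gain and loss against DMSO baseline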
In short: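 Cytotoxicity was gauged by SRB staining (0.1% SRB, 10% TCA fixation, 560 nm) of parallel cultures at 24 h. The cells were primary human skin keratinocytes co-cultured with fibroblasts, and activity was fitted in both directions against DMSO.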

In the case of CCCCCCCCCc1ccc(O)cc1, the AC50 [1] is reported as 34.1 µM (active), the AC50 [2] is reported as 37.8 µM (active) and the AC50 [3] is reported as 28.7 µM (active). The AC50 [4] was 14.1 µM (active), the AC50 [5] was 38.2 µM (active) and the AC50 [6] was 33.6 µM (active). For the same compound, the AC50 [7] was 9.87 µM (active), the outcome [8] was “inactive” and the AC50 [9] was 17.2 µM (active). For the same compound, the AC50 [10] was 5.93 µM (active), the AC50 [11] was 13.6 µM (active) and the AC50 [12] was 15.4 µM (active). The AC50 [13] was 16.9 µM (active), the AC50 [14] was 14.9 µM (active) and the AC50 [15] was 15.4 µM (active). The AC50 [16] was 13.3 µM (active), the AC50 [17] was 15.5 µM (active) and the AC50 [18] was 15.1 µM (active). The AC50 [19] was 13.4 µM (active) and the AC50 [20] was 14.6 µM (active).
For CO/C=C(/C(=O)OC)c1ccccc1COc1cccc(C(F)(F)F)n1, the outcome [1] was “inactive”, the outcome [2] was “inactive” and the outcome [3] was “inactive”. For the same compound, the outcome [4] was “inactive”, the outcome [5] was “inactive” and the outcome [6] was “inactive”. The AC50 [7] was 1.75 µM (active), the outcome [8] was “inactive” and the outcome [9] was “inactive”. For the same compound, the AC50 [10] was 4.78 µM (active), the AC50 [12] was 10.7 µM (active) and the outcome [13] was “inactive”. The outcome [14] was “inactive”, the AC50 [15] was 6.92 µM (active) and the outcome [16] was “inactive”. For the same compound, the AC50 [17] was 11.1 µM (active), the outcome [18] was “inactive” and the outcome [19] was “inactive”. For the same compound, the outcome [20] was “inactive”.
In the case of CCNc1nc(NC(C)C)nc(SC)n1, the outcome [1] is reported as “inactive”, the outcome [2] is reported as “inactive” and the outcome [3] is reported as “inactive”. The AC50 [4] was 30.4 µM (active), the outcome [5] was “inactive” and the outcome [6] was “inactive”. For the same compound, the outcome [7] was “inactive”, the outcome [8] was “inactive” and the outcome [9] was “inactive”. For the same compound, the outcome [10] was “inactive”, the outcome [11] was “inactive” and the outcome [12] was “inactive”. For the same compound, the outcome [13] was “inactive”, the outcome [14] was “inactive” and the outcome [15] was “inactive”. For the same compound, the outcome [16] was “inactive”, the outcome [17] was “inactive” and the outcome [18] was “inactive”. For the same compound, the outcome [19] was “inactive” and the outcome [20] was “inactive”.
With O=C(O)C(F)(F)C(F)(F)C(F)(F)C(F)(F)C(F)(F)C(F)(F)C(F)(F)C(F)(F)F the outcome [1] was “inactive”, the outcome [2] was “inactive” and the AC50 [3] was 7.84 µM (active). The outcome [3] was “inactive”, the AC50 [4] was 32.4 µM (active) and 43.4 µM (active) and the outcome [4] was “inactive”. The outcome [5] was “inactive”, the outcome [6] was “inactive” and the AC50 [7] was 7.13 µM (active). The outcome [7] was “inactive”, the outcome [8] was “inactive” and the outcome [9] was “inactive”. For the same compound, the AC50 [10] was 34.2 µM (active) and 20.8 µM (active) and 46.7 µM (active), the outcome [12] was “inactive” and the outcome [13] was “inactive”. The AC50 [14] was 19 µM (active), the outcome [14] was “inactive” and the outcome [15] was “inactive”. For the same compound, the AC50 [16] was 48.5 µM (active), the outcome [16] was “inactive” and the outcome [17] was “inactive”. For the same compound, the outcome [18] was “inactive”, the AC50 [19] was 30.2 µM (active) and 54.7 µM (active) and 47.3 µM (active) and the outcome [20] was “inactive”.
In the case of CCOP(=S)(OCC)SCSC(C)(C)C, the outcome [1] is reported as “inactive”, the outcome [2] is reported as “inactive” and the outcome [3] is reported as “inactive”. For the same compound, the outcome [4] was “inactive”, the outcome [5] was “inactive” and the outcome [6] was “inactive”. The outcome [7] was “inactive”, the outcome [8] was “inactive” and the outcome [9] was “inactive”. The outcome [10] was “inactive”, the outcome [11] was “inactive” and the outcome [12] was “inactive”. The outcome [13] was “inactive”, the outcome [14] was “inactive” and the outcome [15] was “inactive”. The outcome [16] was “inactive”, the outcome [17] was “inactive” and the outcome [18] was “inactive”. The outcome [19] was “inactive” and the outcome [20] was “inactive”.
